The nature of experiment [1]: qHTS Assay for Identification of Small Molecule Inducers of Hypoxia Response (AID 2120; active = well fitted curve in the direction sought with a large enough effect in the signal ratio, with a control signal flat, not every such curve was filed as active; the % refers to the signal ratio). The gist of the method: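 Cell-based qHTS for reporter induction: hypoxia response element controlled beta-lactamase in ME-180 cells. Compounds incubated 17 h at 37 degrees C; activity from blue/green (460/530 nm) ratio, inducers ranked by AC50.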
A general note: Quantitative high-throughput screening tests each substance at several concentrations.

In experiment [2] the target is Ferritin light chain (Equus caballus) (UniProt P02791). Kind of experiment: qHTS Validation Assay for Identification of Novel General Anesthetics (AID 2323). Note: series mostly up to about 77 µM. The gist of the method:
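10 uM horse-spleen apoferritin + 1-AMA (50% saturated, PBS); cpd pin-transferred, 10 min RT. Ex 380/Em 535 nm endpoint. Activity normalized between free 1-AMA and 1-AMA/apoferritin; 4-parameter Hill fit of concentration-response.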

In experiment [3] the target is ATP-dependent DNA helicase Q1 (Homo sapiens) (UniProt P46063). As to the kind of experiment: qHTS Validation Assay for Inhibitors of RecQ-Like Dna Helicase 1 (RECQ1) (AID 2353). The gist of the method: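 RECQ1T1 50 nM; forked duplex (20 bp + 30-nt ss tails) 200 nM, ATP 2 mM final; pH 8.0, 2 mM MgCl2, 2.5 ug/ml poly(dI-dC); 15 min compound preincubation; discontinuous kinetic read over 2 h at RT.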
Chain of ATP-dependent DNA helicase Q1 (Homo sapiens) (P46063 whole entry, looked up): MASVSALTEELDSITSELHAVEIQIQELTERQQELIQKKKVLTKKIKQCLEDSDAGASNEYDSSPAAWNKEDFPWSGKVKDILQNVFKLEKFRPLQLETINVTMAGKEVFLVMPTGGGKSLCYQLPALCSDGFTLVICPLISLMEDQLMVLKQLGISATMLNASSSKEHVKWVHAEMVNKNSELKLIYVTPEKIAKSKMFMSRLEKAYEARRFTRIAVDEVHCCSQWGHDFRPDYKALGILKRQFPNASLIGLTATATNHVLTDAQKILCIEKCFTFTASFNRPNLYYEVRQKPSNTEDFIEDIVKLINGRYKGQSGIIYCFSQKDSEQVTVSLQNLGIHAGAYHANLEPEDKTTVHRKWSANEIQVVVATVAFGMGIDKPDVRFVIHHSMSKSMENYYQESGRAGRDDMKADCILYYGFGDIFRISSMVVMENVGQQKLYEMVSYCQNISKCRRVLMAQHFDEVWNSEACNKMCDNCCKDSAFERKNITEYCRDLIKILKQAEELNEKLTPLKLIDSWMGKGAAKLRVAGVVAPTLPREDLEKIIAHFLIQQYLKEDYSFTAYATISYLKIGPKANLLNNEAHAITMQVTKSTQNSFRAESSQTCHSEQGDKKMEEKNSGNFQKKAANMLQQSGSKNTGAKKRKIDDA

The nature of experiment [4]: Cytometric Cell-Based qHTS for Inhibitors of the mTORC1 Signaling Pathway in MEF (Tsc2-/-, p53-/-) Cells (AID 2660).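 Note: Tsc2 and p53 null MEFs carrying empty vector with compound for 24 h; percent of cells above a phospho-rpS6 to PI ratio cutoff in each well; series mostly up to about 38 µM.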 The method, boiled down:
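Percent of cells positive for normalized phospho-S6 staining is reported, with the cutoff set from rapamycin (7.5 nM) versus DMSO wells. Tsc2-/-, p53-/- MEFs received compound for 24 hrs.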

Experiment [5] can be described thus: High Content Imaging Cell-Based qHTS for Inhibitors of the mTORC1 Signaling Pathway in MEF (Tsc2-/-, p53-/-) Cells (AID 2666).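 Note: percent of cells scored positive for phospho-rpS6 Ser235/236 immunostaining by imaging.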 The method, boiled down: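 MEF Tsc2-/- p53-/- (empty vector), DMEM/10% FBS; cpd 24 h 37 °C; PFA fix, Alexa-488 p-rpS6 S235/236 Ab, Hoechst; imaged; rapamycin-defined inhibition; % positive cells/well.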
Experiment [6] in a line: Validation screen for small molecules that induce DNA re-replication in MCF 10A normal breast cells (AID 463097). Note: nearly all actives have a fitted effect of over 60% in size. The gist of the method: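 250 MCF 10A cells/well; compound pin-transferred; 48 hr, 37 C, 5% CO2; Hoechst 40 min; imaged 405/500-530 nm. Hits = more high-intensity nuclei.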
The target of experiment [7] is RecQ-like DNA helicase BLM (Homo sapiens) (UniProt P54132). As to the kind of experiment: qHTS Validation Assay for Inhibitors of Bloom's syndrome helicase (BLM) (AID 2364). Note: potency is the fitted concentration of half-maximal effect. The gist of the method:
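50 nM BLM preincubated 15 min at room temperature with compound in pH 8.0 Tris buffer containing 2.5 ug/ml poly(dI-dC); started with 200 nM TAMRA/BHQ-2 forked duplex and 2 mM ATP (final). Unwinding read as TAMRA fluorescence increase, two reads 2 h apart.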

Experiment [8] can be described thus: High Content Imaging Cell-Based qHTS for Inhibitors of the mTORC1 Signaling Pathway in MEF Cells (AID 2667). Note: potency is the fitted concentration of half-maximal effect. The method, boiled down: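 Read-out is the share of phospho-rpS6-positive cells per well, from Hoechst-normalized Alexa-488 Ser235/236 staining imaged on IN Cell. Cells: WT Tsc2-expressing Tsc2-/-, p53-/- MEFs exposed to compound for 24 hrs.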
Experiment [9] can be described thus: Cytometry Cell-Based qHTS for Inhibitors of the mTORC1 Signaling Pathway in MEF cells (AID 2668). Note: potency is the fitted concentration of half-maximal effect. The gist of the method:
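Read-out: phospho-rpS6 Ser235/236 immunofluorescence normalized to propidium iodide intensity, scored as % active cells against a rapamycin (7.5 nM) threshold. Cells: Tsc2-/-, p53-/- MEFs stably expressing WT Tsc2, compound-treated 24 hrs at 37 degree Celsius.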

The nature of experiment [10]: qHTS Assay for Modulators of Human Peripheral Myelin Protein 22 (PMP22) Expression/Activity (AID 1967; active = well fitted curve in the direction sought with a large enough effect in the signal ratio; the % refers to the signal ratio; note: potency is the fitted concentration of half-maximal effect). The method, boiled down:
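Mouse MSC80 Schwann line, Pmp22 promoter–CBG68 reporter, EF-alpha–CBR internal control. 24h compound exposure, 37 °C/5% CO2, DMEM + 10% FBS. Readout: corrected green/red luminescence ratio, normalized to untreated cells; concentration-response curves fitted and classified.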

Inconclusive results are not listed. The source made the active and inactive calls. Unless noted, calls come from the whole dose curve; as a rule, active = well fitted curve in the direction sought with a large enough effect; inconclusive = small, poorly fitted or top-dose-only effect, or another doubt; inactive = no such curve, though single readings can be large; an effect the other way counts as inactive or inconclusive.

Chain of RecQ-like DNA helicase BLM (Homo sapiens) (P54132 whole entry, looked up): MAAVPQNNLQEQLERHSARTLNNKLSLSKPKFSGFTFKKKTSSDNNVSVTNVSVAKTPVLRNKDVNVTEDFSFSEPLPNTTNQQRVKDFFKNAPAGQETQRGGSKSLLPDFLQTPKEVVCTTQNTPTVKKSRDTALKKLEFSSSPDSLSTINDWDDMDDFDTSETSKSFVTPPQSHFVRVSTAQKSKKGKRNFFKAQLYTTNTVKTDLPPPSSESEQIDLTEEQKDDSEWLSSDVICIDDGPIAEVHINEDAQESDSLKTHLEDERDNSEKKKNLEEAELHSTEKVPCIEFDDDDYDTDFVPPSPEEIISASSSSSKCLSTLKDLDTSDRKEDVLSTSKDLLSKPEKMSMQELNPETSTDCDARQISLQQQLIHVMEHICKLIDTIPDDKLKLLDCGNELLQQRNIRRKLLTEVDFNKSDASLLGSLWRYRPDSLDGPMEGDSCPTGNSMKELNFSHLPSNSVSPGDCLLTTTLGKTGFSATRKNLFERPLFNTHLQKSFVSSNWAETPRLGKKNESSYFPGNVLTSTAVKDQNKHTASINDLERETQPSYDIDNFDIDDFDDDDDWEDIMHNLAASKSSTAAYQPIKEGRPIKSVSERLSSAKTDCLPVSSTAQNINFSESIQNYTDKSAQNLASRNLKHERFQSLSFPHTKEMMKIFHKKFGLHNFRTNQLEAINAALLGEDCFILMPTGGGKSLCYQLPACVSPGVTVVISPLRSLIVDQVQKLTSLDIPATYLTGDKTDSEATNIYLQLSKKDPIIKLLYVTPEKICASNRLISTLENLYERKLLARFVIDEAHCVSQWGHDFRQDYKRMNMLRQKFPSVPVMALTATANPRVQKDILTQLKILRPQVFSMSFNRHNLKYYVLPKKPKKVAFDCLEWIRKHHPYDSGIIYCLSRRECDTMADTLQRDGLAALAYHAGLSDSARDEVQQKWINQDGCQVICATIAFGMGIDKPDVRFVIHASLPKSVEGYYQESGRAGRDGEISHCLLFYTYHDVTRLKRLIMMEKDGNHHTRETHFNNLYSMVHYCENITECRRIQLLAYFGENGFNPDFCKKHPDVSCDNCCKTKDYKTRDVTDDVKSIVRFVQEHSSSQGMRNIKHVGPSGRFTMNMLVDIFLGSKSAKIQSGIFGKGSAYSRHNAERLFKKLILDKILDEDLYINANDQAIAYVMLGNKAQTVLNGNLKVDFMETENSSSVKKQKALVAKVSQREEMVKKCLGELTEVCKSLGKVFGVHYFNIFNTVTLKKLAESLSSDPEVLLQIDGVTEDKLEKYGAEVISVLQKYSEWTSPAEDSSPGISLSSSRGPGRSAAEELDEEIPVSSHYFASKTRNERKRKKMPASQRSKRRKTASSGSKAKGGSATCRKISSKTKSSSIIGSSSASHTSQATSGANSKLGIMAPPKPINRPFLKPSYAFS
Chain of Ferritin light chain (Equus caballus) (P02791 2-175 limits assumed): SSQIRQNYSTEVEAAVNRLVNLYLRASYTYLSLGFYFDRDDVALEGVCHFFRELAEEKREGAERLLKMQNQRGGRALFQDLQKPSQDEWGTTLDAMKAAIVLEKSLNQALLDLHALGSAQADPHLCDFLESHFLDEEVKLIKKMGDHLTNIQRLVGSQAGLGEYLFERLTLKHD

Turning to `N[C@@H](Cc1c[nH]c2ccc(O)cc12)C(=O)O`, the molecule was called inactive in experiment [1] and in [4]. Also, the Potency result in experiment [2], in experiment [3], in experiment [5] and in experiment [6] was “inactive” throughout.
As to `CC(CCc1ccc(O)cc1)NCCc1ccc(O)c(O)c1` (configuration not stated), the Potency entry in experiment [2], in experiment [3], in experiment [7], in experiment [5], in [8] and in experiment [9] was “inactive” throughout. Besides, the result in experiment [4] was inactive.
`Cn1c(=O)c2[nH]cnc2n(C)c1=O`: the Potency entry in experiment [2], in [3], in [7], in experiment [5], in experiment [8] and in [9] was “inactive” in each case. Further, in experiment [6], the Potency entry is “inactive”. In experiment [4], the outcome was inactive.
Turning to `CCOC(=O)Nc1ccc(NCc2ccc(F)cc2)nc1N`, the Potency result in experiment [2], in experiment [3], in [5], in experiment [8] and in experiment [9] was “inactive” each time. Also, the Potency in [7] was 28.2 µM (active). In addition, in experiment [4], the result was inactive.
On to `Cn1cnc2c1c(=O)[nH]c(=O)n2C`, for which the Potency entry in experiment [2], in experiment [3], in [7], in experiment [5], in experiment [8] and in experiment [9] was “inactive” each time. For the same molecule, in [6], the Potency result was “inactive”. For the same molecule, the molecule was classed as inactive in experiment [4].
With `O=C(c1ccc(F)cc1)C1CCN(CCn2c(=O)[nH]c3ccccc3c2=O)CC1`, the Potency entry in experiment [2], in experiment [3], in experiment [7], in experiment [5], in [9] and in experiment [6] was “inactive” each time. For the same molecule, the molecule was called inactive in experiment [4].
Regarding `COc1ccc2c(c1)c(CC(=O)O)c(C)n2C(=O)c1ccc(Cl)cc1`, the result in experiment [1] and in experiment [4] was inactive. The Potency result in experiment [2], in experiment [3], in experiment [7], in [5], in experiment [8] and in [6] was “inactive” throughout.
`O=C1N(c2ccccc2)c2ccccc2C1(Cc1ccncc1)Cc1ccncc1`: the Potency result in [10], in experiment [2], in experiment [3], in experiment [7], in [5] and in experiment [9] was “inactive” in each case. In addition, the Potency entry in [6] was “inactive”. In addition, the outcome in [4] was inactive.
Regarding `CN1C2CCC1CC(OC(=O)C(CO)c1ccccc1)C2` (configuration not stated), the Potency entry in experiment [10], in experiment [2], in experiment [3], in experiment [5], in experiment [9] and in experiment [6] was “inactive” throughout. Also, the call in experiment [4] was inactive.
With `NC(=O)OCC(COC(N)=O)c1ccccc1`, the Potency entry in experiment [2], in [3], in experiment [7], in experiment [5], in experiment [9] and in experiment [6] was “inactive” in each case. In addition, in [4], the molecule was classed as inactive.
Take `CN1CCC(=C2c3ccccc3CC(=O)c3sccc32)CC1`: the Potency entry in experiment [2], in experiment [3], in [7], in experiment [5], in experiment [8] and in experiment [9] was “inactive” throughout. Besides, the Potency entry in [6] is “inactive”. Besides, in [4], the result was inactive.
Consider `CCCNCC(O)COc1ccccc1C(=O)CCc1ccccc1` (configuration not stated), for which the Potency result in experiment [2], in experiment [3], in experiment [7], in [5] and in experiment [6] was “inactive” throughout. Moreover, the result in experiment [4] was inactive. The Potency in experiment [8] was 16.5 µM (active).
Consider `NS(=O)(=O)c1cc2c(cc1Cl)NCNS2(=O)=O`, for which the Potency entry in experiment [2], in [3], in [7], in experiment [5], in experiment [9] and in experiment [6] was “inactive” each time. Further, in experiment [4], the outcome was inactive.
Turning to `CC(C(=O)O)c1cccc(C(=O)c2ccccc2)c1` (configuration not stated), the Potency in experiment [10] is 23.9 µM (active). The Potency entry in [2], in [3], in experiment [7], in experiment [5], in experiment [9] and in experiment [6] was “inactive” each time. Besides, the molecule was classed as inactive in experiment [4].
In the case of `NCCc1cnc[nH]1`, the Potency result in [10], in experiment [2], in experiment [3], in experiment [5], in experiment [9] and in [6] was “inactive” each time. For the same molecule, in experiment [4], the molecule was called inactive.
As to `CC(C)NCC(O)c1ccc(O)c(O)c1` (configuration not stated), the Potency entry in [2], in experiment [3], in [7], in [5] and in experiment [6] was “inactive” in each case. The molecule was classed as inactive in experiment [4]. For the same molecule, in [9], the Potency was 13.1 µM (active).
As to `Cn1c(=O)c2c(ncn2C)n(C)c1=O`, the outcome in experiment [1] and in experiment [4] was inactive. Besides, the Potency entry in experiment [2], in experiment [3], in experiment [7], in [5], in experiment [9] and in experiment [6] was “inactive” in each case.
On to `O=C(CCCN1CCC(O)(c2ccc(Cl)cc2)CC1)c1ccc(F)cc1`, for which the Potency entry in [2], in experiment [3], in experiment [7], in experiment [5] and in experiment [6] was “inactive” throughout. Further, in experiment [4], the molecule was classed as inactive. Also, the Potency in experiment [8] was 23.3 µM (active).
As to `CCC1(c2ccccc2)C(=O)NCNC1=O`, the Potency entry in experiment [2], in [3], in [7], in [5], in experiment [8] and in experiment [9] was “inactive” throughout. Besides, the Potency entry in experiment [6] was “inactive”. For the same molecule, the outcome in experiment [4] was inactive.
For `COc1cc2nc(N3CCN(C(=O)C4COc5ccccc5O4)CC3)nc(N)c2cc1OC` (configuration not stated), the Potency result in experiment [2], in experiment [3], in experiment [7] and in experiment [5] was “inactive” in each case. For the same molecule, in experiment [4], the outcome was inactive. Besides, the Potency in [9] was 11.7 µM (active).
For `CC1COc2c(N3CCN(C)CC3)c(F)cc3c(=O)c(C(=O)O)cn1c23` (configuration not stated), the Potency result in [10], in [3], in experiment [7], in experiment [5], in experiment [8] and in experiment [9] was “inactive” in each case. Moreover, in experiment [6], the Potency result is “inactive”. Moreover, the molecule was called inactive in [4].
Take `NCCS(=O)(=O)O`: the Potency result in [10], in experiment [2], in [3], in experiment [5], in [9] and in experiment [6] was “inactive” throughout. In addition, in experiment [4], the outcome was inactive.
For `Cc1ccc(-c2cc(C(F)(F)F)nn2-c2ccc(S(N)(=O)=O)cc2)cc1`, in experiment [1], the molecule was classed as inactive.
For `CN(C)CCOC(c1ccccc1)c1ccccc1`, the Potency result in experiment [2], in [3], in experiment [7], in experiment [5], in [8] and in experiment [6] was “inactive” throughout. In addition, the result in [4] was inactive.
For the molecule `COc1cc2c(c(OC)c1OC)-c1ccc(OC)c(=O)cc1[C@@H](NC(C)=O)CC2`, the Potency result in experiment [10], in experiment [3], in experiment [7], in [5] and in experiment [9] was “inactive” in each case. In addition, the molecule was called inactive in [1] and in [4].
In the case of `Nc1c2c(nc3ccccc13)CCCC2`, the Potency result in experiment [2], in experiment [3], in experiment [7], in [5], in [8] and in experiment [9] was “inactive” in each case. The Potency result in experiment [6] is “inactive”. In addition, the molecule was classed as inactive in experiment [4].
Turning to `CN1CCN(CCCN2c3ccccc3Sc3ccc(Cl)cc32)CC1`, the Potency result in experiment [2], in experiment [3] and in experiment [7] was “inactive” each time.
Take `O=c1c(-c2ccc(O)cc2)coc2cc(O)cc(O)c12`: the molecule was classed as inactive in [1] and in [4]. Further, the Potency result in [3], in experiment [5], in experiment [9] and in experiment [6] was “inactive” throughout.
Take `CN(C)c1nc(N(C)C)nc(N(C)C)n1`: the Potency result in [10], in experiment [2], in [3], in [5], in [9] and in experiment [6] was “inactive” each time. Further, in [4], the molecule was classed as inactive.
Regarding `COc1ccc(C2CNC(=O)C2)cc1OC1CCCC1` (configuration not stated), the Potency result in experiment [10], in experiment [2], in experiment [3], in experiment [5], in experiment [9] and in [6] was “inactive” each time. Besides, the molecule was classed as inactive in experiment [4].

The values above are taken from PubChem BioAssay (NCATS).
